Assay results: PubChem BioAssay AID651871 (Sanford-Burnham Center for Chemical Genomics, 2012)

System: HL-1
Assay: protection of cardiomyocytes from stress damage, SAR follow-up, cell-based, panel, H9c2 and HL-1, ATP luminescence, set 2 (AID 651871);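 note: cells exposed to stressor for 2 h before ATP readout; reference of the scale not given here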
Settings: H9c2/HL-1 cardiomyocytes, 2-deoxyglucose stress, with 2-deoxyglucose, run 2, at 19.8 µM (top of the series)

Q: `COc1ccc2c(c1OC)C(=O)N1c3ccccc3C(=O)N(Cc3cccc(Cl)c3Cl)C21` (stereo unspecified) was tested. Which activity (protection/inhibition) did it give?
A: 23.7%
